Shiga toxin inh: Shiga toxin inhibition | hit rate 9.2% among 290,000 | Vero cells, Shiga toxin protein synthesis inhibition reporter | inhibition, % at 38.7 µM; in the data active = inhibition mostly above about 28%, no sharp cut-off; inactive = mostly below about 43%; note: 0% is about no effect
NS1 function inh: inhibitors of influenza NS1 protein function; hit rate 0.4% among 270,000; AID 2326; Potency, µM (titrated, usually from 46.1 µM), without a hit: top-dose activity, positive = more growth; calls by dose curve; note: potency is the fitted concentration of half-maximal effect; actives are rising curves; nearly all actives have a fitted effect of over 50% in size
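Recovery from NS1-induced slow growth read by OD600 in budding yeast switched to galactose assay medium (pH 6.0, -URA) at 1:100 dilution. Compound 23 nl per well; the matching strain lacking NS1 serves as control.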
Pf growth 96h: P. falciparum growth inhibition at 96 hour, primary screen for plastid delayed-death inhibitors | P. falciparum luciferase reporter growth, 96 h | Potency, µM (titrated, usually from 28.7 µM), without a hit: at the highest dose activity change, negative = inhibition, actives largely listed as inhibitors | hit rate 6.9% among 320,000; note: potency is the fitted concentration of half-maximal effect; % is set by controls: 0 for no effect and ±100 for the full control effect
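Luminescence readout: decreased luciferase signal marks inhibited growth of reporter-expressing P. falciparum in infected red cells (2% hematocrit, 0.05% parasitemia final), exposed to compound two generations (96 h, 37 C, 5% CO2).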
Sm TGR block: blocks Schistosoma mansoni thioredoxin glutathione reductase; Q962Y6; purified TGR, DTNB reduction, TNB absorbance 405 nm; Potency, µM (series often up to 114 µM), for inactives: at the highest dose activity change, negative = inhibition, hits mostly inhibitors; hit rate 3% among 360,000; AID 485364; note: potency is the fitted concentration of half-maximal effect; % is set by controls: 0 for no effect and ±100 for the full control effect; nearly all actives have a fitted effect of over 60% in size
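TGR 20 nM + NADPH 100 uM (dispensed conc.), cpd preinc 15 min RT; start with NADPH (500 uM addition) then DTNB (15 mM addition). Kinetic TNB absorbance, 405 nm filter. Four-parameter Hill fit across titration.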
Pf growth 48h: P. falciparum growth inhibition at 48 hours (one generation) | P. falciparum luciferase growth in erythrocytes, 48 h | Potency, µM (series often up to 28.7 µM), without a hit: top-dose activity change, negative = inhibition, hits mostly inhibitors | hit rate 5.9% among 310,000 | AID 504832; note: potency is the fitted concentration of half-maximal effect; % is set by controls: 0 for no effect and ±100 for the full control effect
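Firefly luciferase activity from engineered P. falciparum reports growth; inhibitors lower the luminescent signal. Cultures contained 2% hematocrit erythrocytes at 0.1% final parasitemia.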
Cycloheximide cs: counter-screen hit for Shiga toxin inhibitors, cycloheximide; hit rate 12% among 300,000; cell reporter, cycloheximide protein synthesis inhibition counterscreen; max response, %; AID 2314; in the data active = max response mostly above about 13%, no sharp cut-off; inactive = mostly below about 14%; note: read at 38.3 µM for the half of the compounds with a filed dose; 0% is about no effect
An asterisk follows results filed as active; [ ] = remark or other dose. Sampled rows, rich in hits. Any-hit rate of the full collection: about 21%. Unless noted, calls come from the whole dose curve; as a rule, active = well fitted curve in the direction sought with a large enough effect; inconclusive = small, poorly fitted or top-dose-only effect, or another doubt; inactive = no such curve, though single readings can be large; an effect the other way counts as inactive or inconclusive.

`O=C(NN=C1CCCCCC1)c1c[nH]c2ccccc12` gave Shiga toxin inh active, NS1 function inh 12%, Pf growth 96h -16%, Sm TGR block -6%, Pf growth 48h 3% and Cycloheximide cs 12.
Screening O=C(COC(=O)c1ccc(S(=O)(=O)NCc2ccco2)cc1)Nc1ccc(Cl)cn1 returned Shiga toxin inh 20, NS1 function inh 8%, Pf growth 96h 22%, Pf growth 48h -7% and Cycloheximide cs -2.
CCNC(=S)N/N=C1\CCCCc2ccccc21 was read as Shiga toxin inh 8, NS1 function inh -43%, Pf growth 96h inconclusive, Sm TGR block inconclusive, Pf growth 48h 12µM* and Cycloheximide cs -1.
O=C(NCc1ccc2c(c1)OCO2)c1ccc(Br)cc1 was read as Shiga toxin inh -3, NS1 function inh -73%, Pf growth 96h -11%, Sm TGR block 0%, Pf growth 48h -1% and Cycloheximide cs -2.
Screening Cc1cc(NC(=O)CSc2nc3c(cc2C#N)CCCC3)no1 returned Shiga toxin inh 49*, NS1 function inh 0%, Pf growth 96h 243%, Sm TGR block 1%, Pf growth 48h 247% and Cycloheximide cs 38*.
`COc1cc(C(CCN2CCOCC2)c2c(OC)cc(OC)c3c(C)cc(=O)oc23)cc(OC)c1OC` (stereo unspecified) gave Shiga toxin inh 12, NS1 function inh 12%, Pf growth 96h inconclusive, Sm TGR block -23%, Pf growth 48h 13µM* and Cycloheximide cs -7.
For COc1ccc(-c2cn(Cc3ccc(C(N)=O)cc3)c(-c3ccncc3)n2)cc1 the results were Pf growth 96h 92%, Sm TGR block -4% and Pf growth 48h 33%.
Cc1ccc(C(C)C)c(OCc2nn(CC(=O)c3ccc(Cl)cc3)c3[n+]2CCCCC3)c1 was read as Shiga toxin inh -12, Pf growth 96h inconclusive, Sm TGR block -13%, Pf growth 48h 12µM* and Cycloheximide cs -6.
Screening CC(=O)NC1(c2nnnn2CCOC(=O)Nc2ccc(Cl)cc2)CCCC1 returned Shiga toxin inh 38, Pf growth 96h -13%, Sm TGR block -1%, Pf growth 48h -1% and Cycloheximide cs 2.
Screening CN(C)C(=O)c1nc2ccc(Cl)cn2c1CNCc1ccccc1OC(F)(F)F returned Shiga toxin inh 1, NS1 function inh -3%, Pf growth 96h -1%, Sm TGR block 10%, Pf growth 48h 5% and Cycloheximide cs -2.
For O=C(CSc1ncccn1)NC(=O)c1ccccc1 the results were Shiga toxin inh -13, Pf growth 96h 17%, Sm TGR block 8%, Pf growth 48h 27% and Cycloheximide cs 1.
`CCCCn1c(NS(=O)(=O)c2ccc(C)cc2)c(C(=O)OCC)c2nc3ccccc3nc21` gave Shiga toxin inh -15, NS1 function inh 3%, Pf growth 96h 2%, Sm TGR block -2%, Pf growth 48h -3% and Cycloheximide cs 2.
CCOc1ccc(Br)cc1C(=S)N1CCCC1 was read as NS1 function inh -4%, Pf growth 96h inconclusive, Sm TGR block 9%, Pf growth 48h -11% and Cycloheximide cs -2.
`CCOc1ccc(C2NC(=O)Cc3cc(OC)c(OC)cc32)cc1` (stereo unspecified) gave Shiga toxin inh -8, NS1 function inh 2%, Pf growth 96h inconclusive, Sm TGR block 9%, Pf growth 48h -28% and Cycloheximide cs -2.
Cc1ccc(NC(=O)c2cc(-c3cccc(O)c3)on2)cc1C was read as Shiga toxin inh 78*, NS1 function inh -36%, Pf growth 96h -37%, Sm TGR block -28% and Cycloheximide cs 47*.
For CCOC(=O)c1ccc(NC(=O)N2CCOCC2)cc1 the results were Shiga toxin inh 98*, Pf growth 96h 409%, Sm TGR block 0%, Pf growth 48h 179% and Cycloheximide cs 35.
Screening Cc1cc(C)n(CC(=O)NNC(=O)CC(C)c2ccccc2)n1 (stereo unspecified) returned Pf growth 96h -3%, Sm TGR block -3% and Pf growth 48h 1%.
COc1ccc(OC)c(CC(NC(C)=O)C(=O)NC2CCN(c3cc(C)nc4ncnn34)CC2)c1 (stereo unspecified) was read as Shiga toxin inh -9, NS1 function inh -3%, Pf growth 96h 19%, Sm TGR block 5%, Pf growth 48h 2% and Cycloheximide cs 3.
`CC1(C)CC(O)CC(C)(C)N1CC(O)COCc1ccccc1` (stereo unspecified) gave Shiga toxin inh -7, NS1 function inh -6%, Pf growth 96h 0%, Sm TGR block 4%, Pf growth 48h 53% and Cycloheximide cs -6.
Cc1c(C(=O)c2ccc(F)cc2F)c2ccccn2c1CCC#N was read as Shiga toxin inh 9, NS1 function inh 4%, Pf growth 96h -9%, Sm TGR block 35µM*, Pf growth 48h -13% and Cycloheximide cs 12.
Screening COc1ccc(-c2nc(CS(=O)CC(=O)NC3CCCCCC3)c(C)o2)cc1 (stereo unspecified) returned Shiga toxin inh -4, NS1 function inh 21%, Pf growth 96h 14%, Sm TGR block 40µM*, Pf growth 48h 4% and Cycloheximide cs 6.
`CCN(Cc1ccccc1)C(=O)CCCOc1ccccc1` gave Shiga toxin inh 77*, NS1 function inh -102%, Pf growth 96h -18%, Sm TGR block -7%, Pf growth 48h 47% and Cycloheximide cs 26*.
Screening N/C(=N\OC(=O)c1ccoc1)c1ccc(Br)cc1 returned Shiga toxin inh 90*, NS1 function inh -176%, Pf growth 96h 12%, Sm TGR block -17%, Pf growth 48h 311% and Cycloheximide cs 74*.
For O=C(Nc1ccncc1)c1sc2ccccc2c1Cl the results were Shiga toxin inh 72*, Pf growth 96h inconclusive, Sm TGR block 2%, Pf growth 48h 128% and Cycloheximide cs 26*.
For CCOCCCNC(=O)CS(=O)(=O)Cc1nc(-c2cccc(OC)c2)oc1C the results were Shiga toxin inh 8, NS1 function inh -49%, Sm TGR block 45µM*, Pf growth 48h -1% and Cycloheximide cs 3.
For CC(/C=N/NC(=O)c1cccc(F)c1)=C\c1ccccc1 the results were Shiga toxin inh 104*, NS1 function inh -3%, Pf growth 96h -3%, Sm TGR block 13%, Pf growth 48h inconclusive and Cycloheximide cs 51*.
`Cc1ccc(C(=O)NC(=S)NCC2CCCO2)cc1` (stereo unspecified) gave Shiga toxin inh 102, NS1 function inh 8%, Pf growth 96h inconclusive, Sm TGR block -31%, Pf growth 48h 101% and Cycloheximide cs 65*.
Screening Nc1nonc1-c1nc2ccccc2n1CC(=O)Nc1cccc(C(F)(F)F)c1 returned Sm TGR block 2%.
`O=C(/C=C/c1ccco1)N(Cc1ccccc1F)C1CCS(=O)(=O)C1` (stereo unspecified) gave Shiga toxin inh -9, NS1 function inh 6%, Pf growth 96h inconclusive, Sm TGR block 10µM*, Pf growth 48h -1% and Cycloheximide cs -2.
Screening CCOc1ccc(/C=C/c2nc3ccccc3n2S(=O)(=O)c2cccc(Cl)c2)cc1 returned Sm TGR block 0%.
